{"source": "PubChem BioAssay AID1508600", "about": "(Functional Genomics Laboratory (NCATS/FGL), 2020)", "note": "Screen size: about 53,000 sequences; about 3,700 (7%) were called active.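 How the source made its calls: active means gene knockdowns whose robust z-score for IL-1 alpha signal is at least 2 or at most -2, so actives lie on both sides; inactive means the rest.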 The full list was thinned out, with actives kept by preference."}
{"assay": "Components of the Cytosolic LPS Sensing Pathway: Gene Identification via Genome-wide siRNA Screen;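 further: robust z of the log signal after scaling to non-targeting control siRNA wells of the plate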", "settings": "RAW264.7 macrophages, IL-1a HTRF, actives lie on both sides, screened at 100 nM (by protocol), cells primed 5 h with Pam3CSK4 first", "summary_of_the_method": "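Knockdown: 100 nM siRNA, 48h, RAW264.7. Stimulation: Pam3CSK4 5 h, then LipidA via TransIT-TKO 24 h. Output: supernatant IL-1a HTRF, negative-control-normalized, log robust z-score; viability by CellTiter-Glo.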"}
{"sequence": "GGAGAAAGAGAUUCCUAUUTT against Triap1", "z-score": "-0.818 (inactive)"}
{"sequence": "GGUAGACACACACAUUCAUTT against Ampd3", "z-score": "0.633 (inactive)"}
{"sequence": "GGAAUUUAAGGAAGCUGCUTT against Homer1", "z-score": "-0.698 (inactive)"}
{"sequence": "GGAAAGCUUUCUUCACCUGTT against Olfr206", "z-score": "-1.73 (inactive)"}
{"sequence": "GGACCUGUGUGUUCUUUGATT against Amhr2", "z-score": "-0.505 (inactive)"}
{"sequence": "CGACCCUCUAAGGAUAUGCTT against Zfp456", "z-score": "1.01 (inactive)"}
{"sequence": "GGUAAACCAAACAAAACCATT against Rpl35a", "z-score": "0.264 (inactive)"}
{"sequence": "CGUGGACUAAAAGUUUUCATT against Mmp12", "z-score": "3.63 (active)"}
{"sequence": "GGCGAUAUUCUUAAUUAUCTT against Mfsd6", "z-score": "0.735 (inactive)"}
{"sequence": "GGAUUUCAAAGUGCUUUGCTT against Kifap3", "z-score": "3.44 (active)"}
{"sequence": "CGGCUAAAUGCAAGUAAAGTT against Rgma", "z-score": "-1.07 (inactive)"}
{"sequence": "CCAGAAACUAGCCUACUACTT against Vgll2", "z-score": "0.395 (inactive)"}
{"sequence": "GGAAAGGAUAAAGUAUAUCTT against Aspm", "z-score": "-0.0167 (inactive)"}
{"sequence": "CCAGAUGGGAUACCUCUACTT against Tmed6", "z-score": "0.303 (inactive)"}
{"sequence": "GGAGCUGAAUCAUUAUCUGTT against Rabep1", "z-score": "-0.0512 (inactive)"}
{"sequence": "GGUGCUCAAAUCCUCUUGATT against Ctps", "z-score": "-0.0545 (inactive)"}
{"sequence": "CCCUAACCUCAUUUCAUGUTT against Vmn1r63", "z-score": "-1.01 (inactive)"}
{"sequence": "GCCGUAUUCAUUAAUAAAGTT against Ash1l", "z-score": "0.0753 (inactive)"}
{"sequence": "GGAGGAAAAACAGUGCAGATT against Smchd1", "z-score": "-1.54 (inactive)"}
{"sequence": "GCAGAUGCUAACAUAUCCATT against Trim32", "z-score": "-0.902 (inactive)"}
{"sequence": "GGUAAGAAGACAAACACUCTT against Ly6g6d", "z-score": "0.237 (inactive)"}
{"sequence": "GGCAUCGUCACCAAACUGUTT against Fgf11", "z-score": "-2.51 (active)"}
{"sequence": "GGAAAGUUUUGGCGACUACTT against Fbxw19", "z-score": "0.25 (inactive)"}
{"sequence": "CCGAAGCAUGAAGAAUCUATT against Tubd1", "z-score": "0.544 (inactive)"}
{"sequence": "GGUCGUGCAUGACAACUAUTT against Itk", "z-score": "2.62 (active)"}
{"sequence": "GGUAGUUGUGCCAGAAAAATT against Garre1", "z-score": "0.0675 (inactive)"}
{"sequence": "GCCAUGAUUUUCAUGUACGTT against Olfr711", "z-score": "0.241 (inactive)"}
{"sequence": "GGAACACCAUCAUCAGUCATT against Ephb2", "z-score": "-0.448 (inactive)"}
{"sequence": "GGCGUAUUUGUCAUUUCUUTT against Dis3l", "z-score": "0.013 (inactive)"}
{"sequence": "GGACAGCAAGAUGAAGAUGTT against Il17ra", "z-score": "-1.32 (inactive)"}
{"sequence": "GCUUGCUAGAUUGGUGUUGTT against Arhgap17", "z-score": "3.32 (active)"}
{"sequence": "GGUGCUGCACAAAUACAUATT against Eef1aknmt", "z-score": "0.715 (inactive)"}
{"sequence": "GGAAAAAUUGCUUCUGACCTT against Rad51b", "z-score": "-1.17 (inactive)"}
{"sequence": "GCGGCCUCUUGAAUGAUUCTT against Ccndbp1", "z-score": "2.16 (active)"}
{"sequence": "GGUCUUCUUCUUCAAAGCUTT against Mrpl46", "z-score": "-1.27 (inactive)"}
{"sequence": "GGGAAAGUAAUUGAUAAACTT against Mtrr", "z-score": "0.59 (inactive)"}
{"sequence": "GGAAUUCAUCUGUGGUCUCTT against Trim50", "z-score": "-0.559 (inactive)"}
{"sequence": "GGAGCUCGCCAAAAGGAAGTT against Cep19", "z-score": "1.97 (inactive)"}
{"sequence": "GGCAGUUUGACAACUUUAATT against Fibp", "z-score": "-0.653 (inactive)"}
{"sequence": "GCGACUCACUAUUUGGGCATT against Ell3", "z-score": "0.471 (inactive)"}
{"sequence": "GCUAUCUCCACUCUGAGUCTT against Spryd4", "z-score": "-0.342 (inactive)"}
{"sequence": "GCCUACAAUCGAGACAGUUTT against Sgca", "z-score": "1.15 (inactive)"}
{"sequence": "GGUAAGUGGAGGUAUUCUUTT against Egln1", "z-score": "2.28 (active)"}
{"sequence": "GGACUUUGUGAAGGACUCUTT against Gatd1", "z-score": "-2.56 (active)"}
{"sequence": "CGAUCUUCCAAACCCUCUUTT against Dhh", "z-score": "2.54 (active)"}
{"sequence": "GCACAUGUAUCCAUGCUUCTT against Kcnj11", "z-score": "-0.815 (inactive)"}
{"sequence": "GCUAGGUUGGAUAUAUAUGTT against Mypn", "z-score": "-0.0247 (inactive)"}
{"sequence": "GGCUCUGUGCAGACAUUUCTT against Pop5", "z-score": "-1.51 (inactive)"}
{"sequence": "GGCCUUUGAUGACAUGUACTT against Bpifb1", "z-score": "-0.378 (inactive)"}
{"sequence": "GCCAGUACGAAGUGAUCUGTT against Ackr4", "z-score": "2.8 (active)"}
{"sequence": "CCGAGUAUAUCUAUAAUAGTT against Ear14", "z-score": "-0.607 (inactive)"}
{"sequence": "CCACCUUUAUUCAAAAUCGTT against Mmp20", "z-score": "-0.451 (inactive)"}
{"sequence": "GGUUCAGUAUAUCAUCUCUTT against Zfp335", "z-score": "2.69 (active)"}
{"sequence": "GGGAAAGAGAAAUUUAAAGTT against Kcne4", "z-score": "1.3 (inactive)"}
{"sequence": "GGCUUGACUGAAUAAUAAUTT against Gpr157", "z-score": "-0.424 (inactive)"}
{"sequence": "GGUUUGUGGUGAACUUUCATT against Lgals9", "z-score": "0.707 (inactive)"}
{"sequence": "CGAUCUAGUCCGCCAUUACTT against Lck", "z-score": "-1.3 (inactive)"}
{"sequence": "UGAAGCUGUCCCGGACUAATT against Shf", "z-score": "0.731 (inactive)"}
{"sequence": "GGUUAAGGAGAAAUGUGAUTT against Mob3a", "z-score": "-0.0804 (inactive)"}
{"sequence": "GGACAUCAAAGAAAAGUCATT against Gpr171", "z-score": "0.955 (inactive)"}
{"sequence": "GGCUUAAGUUAGGCAAACUTT against Crtc3", "z-score": "-0.0675 (inactive)"}
{"sequence": "CGCGAGGUCUUCGAAAGAATT against Siva1", "z-score": "-0.884 (inactive)"}
{"sequence": "CGCAGAAAGAGCAUCAGAUTT against Atg9a", "z-score": "-2.42 (active)"}
{"sequence": "GGGCAUCUUGUAUAUCUGGTT against Spata33", "z-score": "0.363 (inactive)"}
{"sequence": "GCCUGGAAUGCAGAAUCGATT against Vwa2", "z-score": "-0.0276 (inactive)"}
{"sequence": "GGUCACAGUUGGCAAAGAUTT against Myh11", "z-score": "-0.521 (inactive)"}
{"sequence": "GCACUUCCCUCCCUAUGCATT against Cep20", "z-score": "-2.11 (active)"}
{"sequence": "GCUAAUUCCAAGAAAGAAGTT against Lifr", "z-score": "-0.326 (inactive)"}
{"sequence": "UCACAACUGUCUGUUCUCATT against Klk1b3", "z-score": "-1.19 (inactive)"}
{"sequence": "GGAACAGGACAAUGACAGUTT against Gzme", "z-score": "1.43 (inactive)"}
{"sequence": "GGAAGCUACAUGCUGUUCCTT against Anln", "z-score": "0.737 (inactive)"}
{"sequence": "GGGUUACCUCCUGACUGUUTT against Olfr930", "z-score": "-1.9 (inactive)"}
{"sequence": "CCAGACCAUUAACUUGAUUTT against Lsm8", "z-score": "-0.739 (inactive)"}
{"sequence": "CGCCCUUGGAGGUUAAUCATT against Nsg2", "z-score": "0.26 (inactive)"}
{"sequence": "GGACAUGGAUGACACUGAUTT against Tsr3", "z-score": "-1.99 (inactive)"}
{"sequence": "CCACUGCACUGUAAAUCAATT against Glrx5", "z-score": "-1.41 (inactive)"}
{"sequence": "CCACCAUUUACUGAGUUUATT against Scn2b", "z-score": "-0.324 (inactive)"}
{"sequence": "GGAAGUCACCAUCAACCAGTT against Krt4", "z-score": "0.168 (inactive)"}
{"sequence": "GCUACUGAACGAGAAUGCCTT against Zc3h12a", "z-score": "0.394 (inactive)"}
{"sequence": "GGAAUUAAACCAUUUCAGUTT against Zbtb44", "z-score": "1.28 (inactive)"}
{"sequence": "GGCUUAUCAUAUGAAGACATT against Aplp2", "z-score": "2.33 (active)"}
{"sequence": "GGAAGAUCUACAUCGUGGGTT against Klhl26", "z-score": "0.341 (inactive)"}
{"sequence": "CCCUGUUACGAAGUUUAACTT against Slc17a7", "z-score": "-1.27 (inactive)"}
{"sequence": "GGAACAAGAAGACUGUGAATT against Pcnt", "z-score": "-0.519 (inactive)"}
{"sequence": "GGUGGUUACACAAGGAACATT against Phgdh", "z-score": "-0.314 (inactive)"}
{"sequence": "GCUCUCAGAUGACAUCACUTT against Supt5", "z-score": "-2.43 (active)"}
{"sequence": "CGACAACAUUUUCCUGUCATT against Serpinc1", "z-score": "-2.07 (active)"}
{"sequence": "CCUAGUUUGGUGAUGAUGUTT against Atg10", "z-score": "-0.262 (inactive)"}
{"sequence": "GGUUUAUGACAAACUGAAATT against Enpp4", "z-score": "-0.0826 (inactive)"}
{"sequence": "GGUUUCGUUGUUCUUGUUGTT against Ttc33", "z-score": "0.55 (inactive)"}
{"sequence": "CCAGUCCUUGAAAAGAGCUTT against Olfr128", "z-score": "-2.35 (active)"}
{"sequence": "GCAUGAAGAGGCAAAGGCUTT against Igfbp1", "z-score": "-0.555 (inactive)"}
{"sequence": "GAAGGCCAAUGAUCGGGAGTT against Neurog3", "z-score": "-2.1 (active)"}
{"sequence": "GGAGAGUCCAUACCAGAACTT against C1qa", "z-score": "0.0536 (inactive)"}
{"sequence": "GGCAAGUCUUUAAAAGUCCTT against Xrcc2", "z-score": "-1.48 (inactive)"}
{"sequence": "GCAAUACGAAGGCGAAAGCTT against P3h4", "z-score": "-1.68 (inactive)"}
{"sequence": "GGCGAAAGUAAGACAAAGUTT against Ric8a", "z-score": "0.708 (inactive)"}
{"sequence": "GGAAUGUAUCCAGGACUUCTT against Brd4", "z-score": "-2.46 (active)"}
{"sequence": "CCAAGUAAUUCCUACUACUTT against Olfr1100", "z-score": "-0.25 (inactive)"}
{"sequence": "GGAAGAAGAGGAGGAGAUGTT against Zbtb7b", "z-score": "3.17 (active)"}
{"sequence": "GGAAAUGUACCUGUUUGUUTT against Dnase1l2", "z-score": "0.928 (inactive)"}
{"sequence": "GGAUUUGGAGUAGAUCAAUTT against Tial1", "z-score": "0.638 (inactive)"}
{"sequence": "GGCAUUGGUUCCUACAAGATT against Gm773", "z-score": "-0.118 (inactive)"}
{"sequence": "CCUGAUCCGAUCAUCAGGATT against Cytip", "z-score": "0.133 (inactive)"}
{"sequence": "UGCCACUGCCAAAAAAUAATT against Tex18", "z-score": "-0.838 (inactive)"}
{"sequence": "GGUGAAGAAAGCACUAGUUTT against Olfr979", "z-score": "-0.873 (inactive)"}
{"sequence": "CCACUAAGGUUUGAAGAAGTT against Nes", "z-score": "1.21 (inactive)"}
